Results filed as inconclusive are left out. Calls of active or inactive are those of the source. Rule for the calls, unless noted: active = hit-call score of the fitted dose curve at least 0.9, where 1 is the maximum; inactive = score below 0.9.
Legend:
[1] = target: Bile acid receptor (Homo sapiens) (UniProt Q96RI1); experiment: ATG_FXR_TRANS: Attagene TRANS-FACTORIAL HepG2 Assay for Farnesoid X Receptor (FXR) (AID 2282979; active = hit-call score of the fitted dose curve at least 0.9, where 1 is the maximum;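 note: hits raise reporter mRNA above DMSO so AC50 marks FXR activation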); details: HepG2 Attagene TRANS FXR-GAL4 reporter transcription
Method in brief: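 Read-out: fluorescent reporter transcripts quantified by capillary electrophoresis after RT-PCR of total RNA. Source cells were HepG2 transiently carrying chimeric NR-GAL4 plus GAL4-UAS reporter units, dosed 24 h. Activity fitted upward relative to DMSO baseline.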

[2] = ATG_M_32_TRANS: Attagene TRANS-FACTORIAL HepG2 Assay for M32 Transcription Factor (Internal Marker) (AID 2282984; active = hit-call score of the fitted dose curve at least 0.9, where 1 is the maximum); details: HepG2 Attagene TRANS M32 internal marker reporter
Method in brief: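 Internal background reporter in transfected HepG2: after 24 h chemical exposure, RNA reverse-transcribed, reporter cDNA amplified, fluorescently labelled and HpaI-cut, then sized by capillary electrophoresis. Gain of signal fitted against DMSO control.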

[3] = target: Nuclear receptor subfamily 4 group A member 2 (Homo sapiens) (UniProt P43354); experiment: ATG_NURR1_TRANS: Attagene TRANS-FACTORIAL HepG2 Assay for human Nuclear Receptor Related Protein 1 (NURR1) (AID 2282985; active = hit-call score of the fitted dose curve at least 0.9, where 1 is the maximum); details: HepG2 Attagene TRANS reporter, mRNA readout
Method in brief: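 Reporter transcript induction, measured by RT-PCR with fluorescent labelling, HpaI digestion and capillary electrophoresis, after 24 hr dosing of human HepG2 cells transiently expressing an exogenous NR-Gal4 fusion with GAL4-UAS-driven reporters; DMSO as baseline.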

[4] = target: Transcriptional activator Myb (Homo sapiens) (UniProt P10242); experiment: ATG_Myb_CIS: Attagene CIS-FACTORIAL HepG2 Assay for human Myeloblastosis (Myb) Proto-Oncogene Transcription Factor (AID 2282986); details: HepG2 Attagene CIS-FACTORIAL Myb reporter transcription; actives raise or lower the signal
Method in brief: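 Reporter transcript levels, quantified by fluorescent RT-PCR and capillary electrophoresis, serve as the read-out. Transfected HepG2 cells carrying cis-promoter reporter units are dosed for 24 hours, and curves are fitted bidirectionally against DMSO controls.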

[5] = target: Nuclear respiratory factor 1 (Homo sapiens) (UniProt Q16656); experiment: ATG_NRF1_CIS: Attagene CIS-FACTORIAL HepG2 Assay for human Nuclear Respiratory Factor 1 (NRF1) Orphan Gene (AID 2282987); details: HepG2 NRF1 cis-element reporter, Attagene multiplex; actives raise or lower the signal
Method in brief: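 Multiplexed cis-reporter assay, HepG2 cells, 24 h treatment. Total RNA → oligo(dT) RT → PCR with reporter-specific primers → 6-FAM primer extension → HpaI cut → CE. Bidirectional fit vs DMSO.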

[6] = ATG_NFI_CIS: Attagene CIS-FACTORIAL HepG2 Assay for human Nuclear Factor I (NFI) (AID 2282989); details: HepG2 cis-regulatory reporter, NFI response element transcription; actives raise or lower the signal
Method in brief: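 Read-out: reporter mRNA via RT-PCR plus capillary electrophoresis with fluorescence detection. Transiently transfected HepG2 (endogenous TF activity on cis promoters), 24 h compound exposure; gain or loss of signal fitted against DMSO.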

[7] = ATG_NRF2_ARE_CIS: Attagene CIS-FACTORIAL HepG2 Assay for human Nuclear Factor Erythroid 2 Related Factor 2 (NFR2) response to Antioxidant Response Elements (ARE) (AID 2282992); details: HepG2 Attagene ARE/NRF2 reporter, transcription factor activity; actives raise or lower the signal;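 for AC50: reporter mRNA level measured by RT-PCR and capillary electrophoresis fluorescence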
Method in brief: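 Endogenous transcription factor activity in human liver HepG2 cells is tracked via a cis-element-driven reporter within a multiplexed set. mRNA induction is read by RT-PCR and capillary electrophoresis after 24 h, with DMSO as baseline.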

[8] = ATG_Oct_MLP_CIS: Attagene CIS-FACTORIAL HepG2 Assay for human Octamer-Binding Transcription Factor (Oct) (AID 2282993); details: HepG2 Attagene cis-factorial Oct reporter, mRNA; actives raise or lower the signal
Method in brief: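 Read-out: reporter mRNA via RT-PCR plus capillary electrophoresis of 6-FAM-labelled fragments. Transiently transfected HepG2, 24 h exposure, endogenous TF activity on cis elements. Gain or loss of signal fitted relative to DMSO.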

[9] = target: Cellular tumor antigen p53 (Homo sapiens) (UniProt P04637); experiment: ATG_p53_CIS: Attagene CIS-FACTORIAL HepG2 Assay for human p53 Transcription Factor (AID 2282994); details: HepG2 p53 cis-element reporter, Attagene mRNA; actives raise or lower the signal
Method in brief: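 Steps: transfect HepG2 with multiplexed cis reporter constructs; dose chemicals 24 h; extract RNA, reverse-transcribe, PCR-amplify reporter sequences; FAM-label, HpaI-digest, resolve fragments by CE. Activity fitted both directions relative to DMSO.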

[10] = BSK_3C_TissueFactor: BioMAP Diversity Plus: 3C Assay for Tissue Factor Biomarker Activity (AID 2282997); details: BioMAP 3C HUVEC, tissue factor biomarker readout; actives raise or lower the signal
Method in brief: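 HUVEC, 3C system, 24 h post-dose; Tissue Factor by ELISA; bidirectional fit vs DMSO baseline.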

[11] = BSK_3C_uPAR: BioMAP Diversity Plus: 3C Assay for Urokinase-type plasminogen activator receptor (uPAR) Biomarker Activity (AID 2282998); details: BioMAP 3C HUVEC, uPAR biomarker ELISA; actives raise or lower the signal
Method in brief: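 HUVEC primary cells; 24 h post-dose; uPAR by ELISA; gain or loss of signal fitted bidirectionally vs DMSO baseline.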

[12] = BSK_3C_VCAM1: BioMAP Diversity Plus: 3C Assay for Vascular cell adhesion molecule 1 (VCAM1) Biomarker Activity (AID 2282999); details: BioMAP 3C HUVEC, VCAM1 ELISA, cytokine-stimulated; actives raise or lower the signal
Method in brief: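 Activity fitted in both directions relative to DMSO, with ELISA measurement of the surface marker on primary HUVEC (3C) at 24 h post-treatment; parallel SRB staining (0.1% SRB, TCA-fixed, 560 nm) flagged overt cytotoxicity.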

[13] = target: human Peroxisome Proliferator-activated Receptor alpha (PPARa), PPARA (gene 5465) (UniProt Q07869); experiment: ATG_PPARa_TRANS: Attagene TRANS-FACTORIAL HepG2 Assay for human Peroxisome Proliferator-activated Receptor alpha (PPARa) (AID 2283001; active = hit-call score of the fitted dose curve at least 0.9, where 1 is the maximum;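 for AC50: potency for gain of reporter signal over DMSO so agonist or activator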)
Method in brief: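 Reporter transcripts quantified by RT-PCR plus capillary electrophoresis after 24 h treatment, fitted upward relative to DMSO. Cells: human HepG2 transiently carrying multiple GAL4-UAS reporter units driven by NR-Gal4 chimeras.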

[14] = target: human Peroxisome Proliferator-activated Receptor delta (PPARd), PPARD (gene 5467) (UniProt Q03181); experiment: ATG_PPARd_TRANS: Attagene TRANS-FACTORIAL HepG2 Assay for human Peroxisome Proliferator-activated Receptor delta (PPARd) (AID 2283002; active = hit-call score of the fitted dose curve at least 0.9, where 1 is the maximum)
Method in brief: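 Read-out is induced reporter mRNA, quantified by RT-PCR with fluorescent labelling and capillary electrophoresis after 24 h dosing. Cells are HepG2 transiently carrying multiple GAL4-UAS reporter units driven by exogenous NR-GAL4 chimeras; DMSO serves as baseline.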

[15] = target: Oxysterols receptor LXR-alpha (Homo sapiens) (UniProt Q13133); experiment: ATG_LXRa_TRANS: Attagene TRANS-FACTORIAL HepG2 Assay for human Liver X Receptor alpha (LXRa) (AID 2282980; active = hit-call score of the fitted dose curve at least 0.9, where 1 is the maximum); details: HepG2 Attagene TRANS reporter, LXRa transactivation
Method in brief: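 Read-out: reporter transcript levels by RT-PCR plus capillary electrophoresis, fluorescence intensity. Transiently transfected HepG2, exogenous NR-GAL4 chimera, GAL4-UAS reporters; 24 h compound exposure. Activity = increase over DMSO negative control.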

[16] = target: Oxysterols receptor LXR-beta (Homo sapiens) (UniProt P55055); experiment: ATG_LXRb_TRANS: Attagene TRANS-FACTORIAL HepG2 Assay for human Liver X Receptor beta (LXRb) (AID 2282981; active = hit-call score of the fitted dose curve at least 0.9, where 1 is the maximum); details: HepG2 Attagene TRANS GAL4-LXRb reporter, mRNA
Method in brief: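 After 24 h chemical treatment of transfected HepG2 cells carrying exogenous NR-Gal4 chimeras, reporter mRNA was quantified by fluorescent RT-PCR and capillary electrophoresis; activity taken as increase over DMSO controls.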

[17] = ATG_NF_kB_CIS: Attagene CIS-FACTORIAL HepG2 Assay for human Nuclear Factor Kappa B (NF-kB) (AID 2282991); details: HepG2 Attagene cis-factorial NF-kB reporter mRNA; actives raise or lower the signal
Method in brief: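 Transient MRTU transfection of human HepG2 liver cells → 24 h chemical exposure → total RNA, oligo(dT) RT → PCR, 6-FAM primer extension, HpaI digest 2 h 37 C → CE fragment analysis. Bidirectional fitting, DMSO negative control.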

[18] = BSK_4H_Eotaxin3: BioMAP Diversity Plus: 4H Assay for Eotaxin 3 Biomarker Activity (AID 2283000); details: primary human endothelial cells (HUVEC); actives raise or lower the signal
Method in brief: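 Readout is Eotaxin-3 (CCL26) level by ELISA in primary human umbilical vein endothelial cells harvested 24 h after chemical exposure; activity fitted in both directions against DMSO control.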

[19] = ATG_M_06_TRANS: Attagene TRANS-FACTORIAL HepG2 Assay for M06 Transcription Factor (Internal Marker) (AID 2282983; active = hit-call score of the fitted dose curve at least 0.9, where 1 is the maximum); details: HepG2 Attagene TRANS M06 internal marker reporter
Method in brief: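 Read-out: fluorescent reporter cDNA fragments resolved by capillary electrophoresis after RT-PCR and HpaI cut. Source cells were HepG2 carrying transfected multi-reporter GAL4 constructs, dosed 24 h. Increase over DMSO control analysed.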

[20] = target: Myc proto-oncogene protein (Homo sapiens) (UniProt P01106); experiment: ATG_Myc_CIS: Attagene CIS-FACTORIAL HepG2 Assay for human Myelocytomatosis (Myc) Proto-Oncogene Transcription Factor (AID 2282990); details: HepG2, Attagene cis-reporter transcription factor activity; actives raise or lower the signal
Method in brief: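 After 24 h chemical treatment of HepG2 cells carrying multiplexed cis-regulated reporter constructs, reporter transcripts quantified by RT-PCR and capillary electrophoresis of fluorescent fragments. Gain or loss fitted against DMSO baseline.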

Measured: AC50

Chain of Bile acid receptor (Homo sapiens) (Q96RI1 whole entry, looked up, the tested form may be a part): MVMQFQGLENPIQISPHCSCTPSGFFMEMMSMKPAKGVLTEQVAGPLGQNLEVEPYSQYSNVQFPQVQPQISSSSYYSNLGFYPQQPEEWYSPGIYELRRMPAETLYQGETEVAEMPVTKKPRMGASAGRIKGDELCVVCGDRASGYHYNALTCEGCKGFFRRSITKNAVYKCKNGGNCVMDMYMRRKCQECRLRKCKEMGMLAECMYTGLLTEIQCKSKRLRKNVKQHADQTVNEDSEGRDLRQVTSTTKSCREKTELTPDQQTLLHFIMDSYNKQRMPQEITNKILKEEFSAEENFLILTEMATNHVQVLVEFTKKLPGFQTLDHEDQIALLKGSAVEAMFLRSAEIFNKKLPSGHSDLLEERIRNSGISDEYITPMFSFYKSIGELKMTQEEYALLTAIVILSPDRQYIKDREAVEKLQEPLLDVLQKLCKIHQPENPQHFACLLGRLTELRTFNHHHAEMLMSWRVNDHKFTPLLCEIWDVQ
Chain of Oxysterols receptor LXR-beta (Homo sapiens) (P55055 whole entry, looked up, the tested form may be a part): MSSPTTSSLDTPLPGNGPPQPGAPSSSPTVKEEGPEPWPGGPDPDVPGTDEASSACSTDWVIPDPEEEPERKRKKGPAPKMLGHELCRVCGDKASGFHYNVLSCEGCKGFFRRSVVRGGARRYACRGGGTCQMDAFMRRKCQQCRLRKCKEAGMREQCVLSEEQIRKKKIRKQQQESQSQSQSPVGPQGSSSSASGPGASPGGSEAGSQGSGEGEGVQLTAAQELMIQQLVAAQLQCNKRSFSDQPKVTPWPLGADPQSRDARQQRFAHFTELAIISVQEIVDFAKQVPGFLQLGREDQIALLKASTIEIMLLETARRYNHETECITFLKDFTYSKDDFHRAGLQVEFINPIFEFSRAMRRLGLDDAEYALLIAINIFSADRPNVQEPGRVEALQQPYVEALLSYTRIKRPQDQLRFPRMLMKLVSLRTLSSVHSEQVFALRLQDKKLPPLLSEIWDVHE
Chain of human Peroxisome Proliferator-activated Receptor delta (PPARd), PPARD (gene 5467) (Q03181 whole entry, looked up, the tested form may be a part): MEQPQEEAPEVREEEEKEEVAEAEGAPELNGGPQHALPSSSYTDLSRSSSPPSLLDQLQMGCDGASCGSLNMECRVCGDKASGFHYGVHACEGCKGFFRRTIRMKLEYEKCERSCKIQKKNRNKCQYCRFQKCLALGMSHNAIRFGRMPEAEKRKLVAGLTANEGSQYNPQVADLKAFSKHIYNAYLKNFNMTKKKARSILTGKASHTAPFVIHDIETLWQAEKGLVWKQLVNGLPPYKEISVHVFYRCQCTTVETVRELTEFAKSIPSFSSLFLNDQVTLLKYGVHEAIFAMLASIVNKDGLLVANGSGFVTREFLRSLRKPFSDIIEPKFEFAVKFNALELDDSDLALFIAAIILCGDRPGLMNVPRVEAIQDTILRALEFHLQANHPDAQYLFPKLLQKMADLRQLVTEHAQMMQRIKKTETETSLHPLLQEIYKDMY
Chain of Cellular tumor antigen p53 (Homo sapiens) (P04637 whole entry, looked up, the tested form may be a part): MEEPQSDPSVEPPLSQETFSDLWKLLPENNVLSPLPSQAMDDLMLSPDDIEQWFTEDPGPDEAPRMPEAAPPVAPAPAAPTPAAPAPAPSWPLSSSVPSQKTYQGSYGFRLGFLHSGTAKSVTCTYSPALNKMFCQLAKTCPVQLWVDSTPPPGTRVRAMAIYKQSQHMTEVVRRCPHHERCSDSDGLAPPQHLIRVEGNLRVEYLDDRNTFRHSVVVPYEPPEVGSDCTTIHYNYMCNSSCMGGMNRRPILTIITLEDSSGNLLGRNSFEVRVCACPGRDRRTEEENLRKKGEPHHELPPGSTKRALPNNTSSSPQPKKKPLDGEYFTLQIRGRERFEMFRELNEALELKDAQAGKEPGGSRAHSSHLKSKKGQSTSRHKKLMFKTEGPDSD
Chain of Oxysterols receptor LXR-alpha (Homo sapiens) (Q13133 whole entry, looked up, the tested form may be a part): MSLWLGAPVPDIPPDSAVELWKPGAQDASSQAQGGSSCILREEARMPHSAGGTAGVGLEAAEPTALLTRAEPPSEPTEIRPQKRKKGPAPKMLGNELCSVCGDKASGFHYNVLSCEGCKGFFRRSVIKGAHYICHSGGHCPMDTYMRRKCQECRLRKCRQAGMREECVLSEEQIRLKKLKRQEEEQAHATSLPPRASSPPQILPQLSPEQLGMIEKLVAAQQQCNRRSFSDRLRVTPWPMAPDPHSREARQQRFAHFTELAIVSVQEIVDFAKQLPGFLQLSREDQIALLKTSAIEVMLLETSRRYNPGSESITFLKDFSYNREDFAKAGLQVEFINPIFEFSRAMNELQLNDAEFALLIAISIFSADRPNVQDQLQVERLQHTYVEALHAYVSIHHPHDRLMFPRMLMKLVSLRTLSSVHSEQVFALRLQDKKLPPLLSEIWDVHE
Chain of Nuclear receptor subfamily 4 group A member 2 (Homo sapiens) (P43354 whole entry, looked up, the tested form may be a part): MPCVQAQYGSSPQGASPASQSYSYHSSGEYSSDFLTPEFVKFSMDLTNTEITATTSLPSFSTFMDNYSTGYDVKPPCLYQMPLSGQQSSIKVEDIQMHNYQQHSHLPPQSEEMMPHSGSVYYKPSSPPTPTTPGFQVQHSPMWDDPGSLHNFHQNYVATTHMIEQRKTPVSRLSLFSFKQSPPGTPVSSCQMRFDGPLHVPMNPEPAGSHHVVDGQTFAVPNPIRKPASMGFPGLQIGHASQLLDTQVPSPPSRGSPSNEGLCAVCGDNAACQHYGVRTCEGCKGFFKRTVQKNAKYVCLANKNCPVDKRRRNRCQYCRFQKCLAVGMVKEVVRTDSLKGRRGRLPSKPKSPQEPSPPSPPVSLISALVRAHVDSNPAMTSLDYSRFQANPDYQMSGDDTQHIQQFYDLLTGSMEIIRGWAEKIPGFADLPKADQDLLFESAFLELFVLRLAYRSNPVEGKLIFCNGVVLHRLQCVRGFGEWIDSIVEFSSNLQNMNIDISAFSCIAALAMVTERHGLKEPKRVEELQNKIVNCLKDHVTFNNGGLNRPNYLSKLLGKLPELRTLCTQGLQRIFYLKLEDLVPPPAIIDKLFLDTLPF
Chain of Transcriptional activator Myb (Homo sapiens) (P10242 whole entry, looked up): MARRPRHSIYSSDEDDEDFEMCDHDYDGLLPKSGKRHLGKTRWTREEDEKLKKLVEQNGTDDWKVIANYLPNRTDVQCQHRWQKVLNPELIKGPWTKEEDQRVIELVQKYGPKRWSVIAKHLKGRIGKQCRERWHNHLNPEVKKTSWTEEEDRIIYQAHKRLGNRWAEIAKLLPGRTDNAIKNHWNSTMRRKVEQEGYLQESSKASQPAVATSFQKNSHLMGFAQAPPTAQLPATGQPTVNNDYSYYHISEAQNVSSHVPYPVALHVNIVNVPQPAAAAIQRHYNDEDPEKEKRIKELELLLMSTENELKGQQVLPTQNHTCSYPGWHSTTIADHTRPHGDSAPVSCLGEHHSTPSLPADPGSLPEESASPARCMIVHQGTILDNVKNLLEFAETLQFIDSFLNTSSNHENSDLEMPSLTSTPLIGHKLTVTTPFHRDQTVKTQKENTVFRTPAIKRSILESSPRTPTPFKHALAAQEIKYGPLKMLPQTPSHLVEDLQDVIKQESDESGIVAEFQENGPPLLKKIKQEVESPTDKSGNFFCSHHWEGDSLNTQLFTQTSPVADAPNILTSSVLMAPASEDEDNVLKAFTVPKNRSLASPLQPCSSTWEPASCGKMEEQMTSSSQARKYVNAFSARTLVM
Chain of human Peroxisome Proliferator-activated Receptor alpha (PPARa), PPARA (gene 5465) (Q07869 whole entry, looked up, the tested form may be a part): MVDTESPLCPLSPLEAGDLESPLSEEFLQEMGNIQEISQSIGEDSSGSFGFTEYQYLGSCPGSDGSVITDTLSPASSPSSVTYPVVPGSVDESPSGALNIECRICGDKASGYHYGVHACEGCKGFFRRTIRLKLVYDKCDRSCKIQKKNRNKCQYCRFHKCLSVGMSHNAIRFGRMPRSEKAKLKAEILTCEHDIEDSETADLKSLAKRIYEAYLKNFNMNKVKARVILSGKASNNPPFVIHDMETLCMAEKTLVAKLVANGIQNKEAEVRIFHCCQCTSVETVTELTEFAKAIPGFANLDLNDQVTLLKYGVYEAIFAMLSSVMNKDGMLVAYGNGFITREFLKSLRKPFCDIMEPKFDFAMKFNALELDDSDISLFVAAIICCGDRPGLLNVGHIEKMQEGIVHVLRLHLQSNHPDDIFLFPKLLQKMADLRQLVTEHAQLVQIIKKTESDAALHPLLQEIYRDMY
Chain of Nuclear respiratory factor 1 (Homo sapiens) (Q16656 whole entry, looked up): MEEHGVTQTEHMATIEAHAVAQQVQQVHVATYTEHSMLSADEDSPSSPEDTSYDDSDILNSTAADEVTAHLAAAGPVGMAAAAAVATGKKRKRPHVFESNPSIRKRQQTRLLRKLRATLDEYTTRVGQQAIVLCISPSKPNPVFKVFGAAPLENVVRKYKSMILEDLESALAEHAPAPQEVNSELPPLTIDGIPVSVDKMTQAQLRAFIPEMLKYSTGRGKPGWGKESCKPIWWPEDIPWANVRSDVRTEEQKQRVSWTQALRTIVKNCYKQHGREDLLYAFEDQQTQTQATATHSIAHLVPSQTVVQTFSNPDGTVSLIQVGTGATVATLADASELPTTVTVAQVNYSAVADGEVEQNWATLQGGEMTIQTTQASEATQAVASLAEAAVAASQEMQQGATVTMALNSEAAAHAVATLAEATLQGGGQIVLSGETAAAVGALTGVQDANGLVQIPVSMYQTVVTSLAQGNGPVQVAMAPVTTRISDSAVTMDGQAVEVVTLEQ
Chain of Myc proto-oncogene protein (Homo sapiens) (P01106 whole entry, looked up, the tested form may be a part): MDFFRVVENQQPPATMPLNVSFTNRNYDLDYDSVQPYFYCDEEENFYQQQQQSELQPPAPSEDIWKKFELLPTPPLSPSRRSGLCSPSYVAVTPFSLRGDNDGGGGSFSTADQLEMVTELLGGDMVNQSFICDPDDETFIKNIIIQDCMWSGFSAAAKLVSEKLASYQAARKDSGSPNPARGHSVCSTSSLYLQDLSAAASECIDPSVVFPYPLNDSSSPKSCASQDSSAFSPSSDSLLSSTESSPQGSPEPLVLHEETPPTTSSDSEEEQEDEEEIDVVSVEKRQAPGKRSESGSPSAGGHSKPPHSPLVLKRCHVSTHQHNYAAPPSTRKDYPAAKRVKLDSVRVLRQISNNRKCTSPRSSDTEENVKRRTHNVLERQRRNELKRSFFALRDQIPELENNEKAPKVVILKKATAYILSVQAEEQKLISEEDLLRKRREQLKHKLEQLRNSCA

COc1ccc2sc(C(=O)Nc3nnn[nH]3)c(OC(C)C)c2c1
active: [7] 70.2 µM | [8] 155 µM | [9] 71.4 µM | [10] 22.5 µM | [11] 5.51 µM | [12] 23.7 µM
inactive: [1] | [2] | [3] | [4] | [5] | [6] | [13] | [14]

COc1ccc(/C=C/S(=O)(=O)NC(=O)c2ccc(C)cc2Cl)cc1
not listed: [1] | [3] | [4] | [19] | [20]
inactive: all other assays above

CC[C@H](C)C(=O)O[C@H]1C[C@@H](C)C=C2C=C[C@H](C)[C@H](CC[C@@H]3C[C@@H](O)CC(=O)O3)[C@H]21
active: [7] 33.4 µM | [8] 6.78 µM | [10] 31 µM | [11] 18.3 µM | [12] 33.7 µM | [18] 31.5 µM
not listed: [4] | [14] | [16] | [20]
inactive: all other assays above

CCCCC(CC)COC(=O)CCCCCCCCC(=O)OCC(CC)CCCC (stereo not drawn)
not listed: [1] | [4] | [17] | [18] | [19] | [20]
inactive: all other assays above

Cc1c(-c2cccnc2)c2ccccc2n1CCCCC(=O)O
active: [17] 100 µM
not listed: [2] | [3] | [4] | [15] | [18] | [19]
inactive: all other assays above

CCOC(=O)c1ccc(C2CCC(NC[C@H](O)COc3ccc(O)c(NS(C)(=O)=O)c3)CC2)cc1 (stereo partly drawn)
active: [1] 33 µM | [4] 55.5 µM | [20] 53.8 µM | [8] 49.2 µM | [9] 50 µM | [11] 31.2 µM | [12] 30.5 µM | [13] 54.8 µM
inactive: [2] | [5] | [6] | [7] | [10]

CCCCC(CC)COC(=O)c1ccc(C(=O)OCC(CC)CCCC)cc1 (stereo not drawn)
not listed: [2] | [3] | [13] | [14] | [16] | [17] | [19]
inactive: all other assays above

C=CCCCCCCCCC(=O)O
active: [13] 26.7 µM
not listed: [1] | [4] | [14] | [19]
inactive: all other assays above

Cc1[nH]cnc1C[C@H]1CCc2c(C)c3ccccc3n2C1=O
active: [5] 13.1 µM | [8] 21 µM | [9] 7.45 µM | [11] 27.4 µM | [18] 29.6 µM
not listed: [17] | [19]
inactive: all other assays above

Nc1cccc(N)c1
not listed: [2] | [4] | [13] | [14] | [15] | [20]
inactive: all other assays above

CC(C)c1cccc(C(C)C)c1N1C(=O)c2ccc(O)cc2C1=O
active: [1] 19.8 µM | [5] 152 µM | [6] 62.9 µM | [20] 164 µM | [7] 25.2 µM | [8] 76.2 µM | [9] 166 µM | [11] 19 µM | [12] 16.7 µM | [18] 30.8 µM
inactive: [16] | [2] | [3] | [4] | [17] | [10] | [14]

COC(=O)c1c(Cl)c(Cl)c(C(=O)OC)c(Cl)c1Cl
not listed: [4] | [16] | [18] | [19] | [20]
inactive: all other assays above

CNCc1ccc(NC(=O)c2c[nH]c3c2C(=O)CCC3)cc1
active: [7] 56.6 µM
not listed: [1] | [13] | [18] | [19]
inactive: all other assays above

CN(C)c1ccc(Cc2ccc(N(C)C)cc2)cc1
active: [3] 49.1 µM | [6] 180 µM | [17] 37.9 µM | [7] 78.2 µM | [8] 56.7 µM | [14] 58.5 µM
not listed: [2] | [13] | [15] | [19]
inactive: all other assays above

CC/C(=C\C(=N/O)C(N)=O)C(C)[N+](=O)[O-] (stereo not drawn)
active: [7] 38.7 µM | [12] 20 µM
inactive: [15] | [2] | [5] | [6] | [8] | [9] | [10] | [11] | [18] | [13]
